Experiment [1] addresses Mitogen-activated protein kinase 10 (Mus musculus) (UniProt Q61831). As to the kind of experiment: JNK3 AlphaScreen Assay (AID 530; active = well fitted curve in either direction with a large enough effect, not every such curve was filed as active;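 note: kinase came from lysate of stimulated human HepG2 cells; signal reports phosphorylation of biotinylated GST-cJun 1-79 at Ser73 with 10 µM ATP; series mostly up to about 57 µM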). Summed up: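 qHTS format: compounds tested as titrations against IL-1beta/TNF-alpha-activated HepG2 lysate JNK3 with biotin-GST-cJun substrate and 10 uM ATP at room temperature. Loss of anti-phospho-cJun AlphaScreen signal indicates inhibition.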
(In Alpha technology, singlet oxygen from a donor bead excites a nearby acceptor bead.)

In experiment [2] the target is Cytochrome P450 2C9 (Homo sapiens) (UniProt P11712). As to the kind of experiment: qHTS Assay for Inhibitors and Substrates of Cytochrome P450 2C9 (AID 883). Note: potency is the fitted concentration of half-maximal effect; nearly all actives have a fitted effect of over 60% in size. Summed up:
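Signal: luciferase luminescence reporting luciferin produced by CYP2C9. Conditions: 10nM enzyme, Luciferin-H 100uM at KM, 25mM KPO4, 37C, 60 min NADPH-driven reaction. Reference: 57uM sulphaphenazole as 100% inhibition.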
On the technique in general: qHTS replaces the single test concentration by a dilution series.

Experiment [3] deals with Cytochrome P450 3A4 (Homo sapiens) (UniProt P08684). As to the kind of experiment: qHTS Assay for Activators of Cytochrome P450 3A4 (AID 885). Note: nearly all actives have a fitted effect of over 65% in size. Summed up:
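Quantitative HTS format: compounds preincubated with 20nM human CYP3A4 and Luciferin-PPXE substrate at KM, reaction started by NADPH regeneration, stopped after 60 min, luciferase luminescence read 20 min later.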

Experiment [4] shares this target. As to the kind of experiment: qHTS Assay for Inhibitors and Substrates of Cytochrome P450 3A4 (AID 884). Note: nearly all actives have a fitted effect of over 50% in size. Note: potency is the fitted concentration of half-maximal effect. Summed up:
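20 nM human CYP3A4 with 25 uM Luciferin-PPXE (at KM) in 200 mM KPO4, preincubated 10 min with compound; NADPH regeneration started a 60 min RT reaction. Luciferin detected by luminescence, normalized to 57 uM ketoconazole as full inhibition.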

In experiment [5] the target is 3',5'-cyclic-AMP phosphodiesterase 4B (Homo sapiens) (UniProt Q07343). As to the kind of experiment: qHTS Assay for Inhibitors of PDE-IV (AID 607; active = well fitted activation curve with a large enough effect in the main read-out, with a control signal flat, not every such curve was filed as active). Summed up:
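Live HEK293 cells with a modified cyclic nucleotide-gated (CNG) channel report intracellular cAMP via membrane-potential dye fluorescence (ex 535/em 590 nm). Endogenous PDE-IV was targeted. Compounds were tested at up to 22.9 uM final; RO 20-1724 100 uM served as control.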

In experiment [6] the target is Cytochrome P450 2C19 (Homo sapiens) (UniProt P33261). As to the kind of experiment: qHTS Assay for Inhibitors and Substrates of Cytochrome P450 2C19 (AID 899). Note: potency is the fitted concentration of half-maximal effect; nearly all actives have a fitted effect of over 60% in size. The method in brief:
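Signal comes from luciferase acting on luciferin released by CYP2C19-mediated hydroxylation of Luciferin-H EGE, 10uM (KM). Assay mix: 5nM enzyme, 50mM KPO4; 60 min at 37C with NADPH regeneration. Data normalized against 57uM ketoconazole.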

Records with an inconclusive call do not appear. Entries that show only a call come without a potency. Active and inactive are the calls of the source. Unless noted, calls come from the whole dose curve; as a rule, active = well fitted curve in the direction sought with a large enough effect; inconclusive = small, poorly fitted or top-dose-only effect, or another doubt; inactive = no such curve, though single readings can be large; an effect the other way counts as inactive or inconclusive.

Chain of 3',5'-cyclic-AMP phosphodiesterase 4B (Homo sapiens) (Q07343 whole entry, looked up): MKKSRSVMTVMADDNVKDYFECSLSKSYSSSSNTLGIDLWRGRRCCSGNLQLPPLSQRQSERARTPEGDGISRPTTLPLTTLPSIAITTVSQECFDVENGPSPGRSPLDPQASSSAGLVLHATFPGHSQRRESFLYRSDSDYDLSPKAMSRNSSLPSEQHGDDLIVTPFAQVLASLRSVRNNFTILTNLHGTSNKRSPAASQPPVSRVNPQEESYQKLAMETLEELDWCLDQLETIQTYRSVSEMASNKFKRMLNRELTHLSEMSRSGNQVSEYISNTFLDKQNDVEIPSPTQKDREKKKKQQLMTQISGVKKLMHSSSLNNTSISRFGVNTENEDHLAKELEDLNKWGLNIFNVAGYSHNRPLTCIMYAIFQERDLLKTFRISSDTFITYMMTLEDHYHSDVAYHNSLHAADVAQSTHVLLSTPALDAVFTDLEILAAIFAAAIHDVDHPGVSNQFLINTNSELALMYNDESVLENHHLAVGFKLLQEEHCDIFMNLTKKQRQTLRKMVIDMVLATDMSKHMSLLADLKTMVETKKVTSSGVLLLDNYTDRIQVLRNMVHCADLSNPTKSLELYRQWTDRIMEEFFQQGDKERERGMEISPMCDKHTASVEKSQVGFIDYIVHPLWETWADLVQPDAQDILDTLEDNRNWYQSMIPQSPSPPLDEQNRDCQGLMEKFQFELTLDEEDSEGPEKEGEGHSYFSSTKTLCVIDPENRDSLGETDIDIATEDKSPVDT
Chain of Cytochrome P450 2C19 (Homo sapiens) (P33261 whole entry, looked up): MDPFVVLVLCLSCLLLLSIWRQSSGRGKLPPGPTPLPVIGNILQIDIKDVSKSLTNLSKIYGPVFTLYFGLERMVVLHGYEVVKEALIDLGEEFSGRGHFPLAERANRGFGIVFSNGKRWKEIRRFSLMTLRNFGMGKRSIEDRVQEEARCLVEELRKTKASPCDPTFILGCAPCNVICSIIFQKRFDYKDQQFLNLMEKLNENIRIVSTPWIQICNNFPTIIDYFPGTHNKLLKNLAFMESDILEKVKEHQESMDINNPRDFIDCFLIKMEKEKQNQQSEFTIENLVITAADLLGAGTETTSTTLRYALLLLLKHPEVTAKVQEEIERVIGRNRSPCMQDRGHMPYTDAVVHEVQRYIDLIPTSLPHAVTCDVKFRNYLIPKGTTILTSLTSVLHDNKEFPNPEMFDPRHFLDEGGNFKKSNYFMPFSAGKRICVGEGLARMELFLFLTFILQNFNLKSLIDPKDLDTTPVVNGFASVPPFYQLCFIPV
Chain of Cytochrome P450 3A4 (Homo sapiens) (P08684 whole entry, looked up): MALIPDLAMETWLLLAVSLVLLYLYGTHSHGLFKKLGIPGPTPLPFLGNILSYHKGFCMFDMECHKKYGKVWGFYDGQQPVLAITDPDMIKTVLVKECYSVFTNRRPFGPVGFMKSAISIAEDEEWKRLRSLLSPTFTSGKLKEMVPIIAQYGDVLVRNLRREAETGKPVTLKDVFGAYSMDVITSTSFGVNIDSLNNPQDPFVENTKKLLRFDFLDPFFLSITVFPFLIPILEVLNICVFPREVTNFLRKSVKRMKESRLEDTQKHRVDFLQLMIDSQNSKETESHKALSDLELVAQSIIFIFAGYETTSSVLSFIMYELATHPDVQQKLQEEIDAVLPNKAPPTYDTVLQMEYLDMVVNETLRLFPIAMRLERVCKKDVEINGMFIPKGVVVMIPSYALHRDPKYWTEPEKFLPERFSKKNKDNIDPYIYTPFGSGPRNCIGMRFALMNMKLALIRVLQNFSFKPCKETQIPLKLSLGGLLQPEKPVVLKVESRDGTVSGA
Chain of Cytochrome P450 2C9 (Homo sapiens) (P11712 whole entry, looked up): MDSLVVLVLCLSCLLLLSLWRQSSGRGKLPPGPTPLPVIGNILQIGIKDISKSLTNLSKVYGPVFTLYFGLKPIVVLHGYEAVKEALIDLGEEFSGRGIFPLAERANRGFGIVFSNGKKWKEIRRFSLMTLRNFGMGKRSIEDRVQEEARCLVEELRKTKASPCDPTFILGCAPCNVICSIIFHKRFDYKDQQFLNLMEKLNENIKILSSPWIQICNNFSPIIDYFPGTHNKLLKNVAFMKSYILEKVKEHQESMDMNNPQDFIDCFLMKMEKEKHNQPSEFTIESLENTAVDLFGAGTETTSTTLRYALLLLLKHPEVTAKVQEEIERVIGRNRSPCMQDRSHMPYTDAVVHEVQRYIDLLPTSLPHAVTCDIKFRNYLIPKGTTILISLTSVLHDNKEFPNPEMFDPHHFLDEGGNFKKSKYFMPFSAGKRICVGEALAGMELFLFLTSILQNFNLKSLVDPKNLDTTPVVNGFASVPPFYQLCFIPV

For the compound `CCCC[C@@H]1C[C@H]1C(NC(=O)c1cccnc1)c1ccc(-c2ccccc2)cc1` (stereo partly specified), the result in experiment [1] was inactive. Besides, in experiment [2], the Potency is 5.01 µM (active). Moreover, the Potency entry in experiment [3] is “inactive”.

Consider `CC(=O)N1C2(C=CC1(C)C(=O)NCc1ccccn1)CCCCC2` (stereo unspecified), for which, in experiment [1], the compound was classed as inactive. For the same compound, the Potency in experiment [4] was 12.6 µM (active).

As to `CC1=C(C(=O)OCc2ccccc2)C(c2cccc([N+](=O)[O-])c2)NC(=O)N1CCCCCC(=O)O` (stereo unspecified), the result in experiment [1] was inactive. For the same compound, the Potency entry in experiment [4] was “inactive”.

`COCCNC(=O)[C@H](C)[C@@H]1C[C@@]1(C)[C@@H](NC(=O)OCc1ccccc1)c1ccccc1`: the outcome in experiment [1] and in experiment [5] was inactive. Further, the figures for the Potency in experiment [4] and in experiment [6] were 7.94 µM (active) and 3.16 µM (active), respectively. The Potency entry in experiment [3] is “inactive”.

As for `CC(Cc1ccccc1)C(=O)NCC1CC1` (stereo unspecified), the outcome in experiment [1] was inactive. The Potency result in experiment [4] was “inactive”.

With `COC(=O)[C@@]1(Cc2ccc(F)cc2)[C@H]2c3cc(C(=O)N4CCCC4)n(Cc4ccc(S(C)(=O)=O)cc4)c3C[C@H]2CN1C(=O)c1ccccc1`, the result in experiment [1] and in experiment [5] was inactive. Besides, the Potency result in experiment [3] is “inactive”.

For `COC(=O)CCCCCN1C(=O)NC(c2ccc(-c3ccccc3)cc2)C(C(=O)OCc2ccccc2)=C1C` (stereo unspecified), the outcome in experiment [1] was inactive. For the same compound, in experiment [4], the Potency result is “inactive”.

Turning to `C[C@H]1C2=C3C(CC[C@H]4C(OCc5ccc(F)cc5C(F)(F)F)OC[C@](C)([C@@H]34)N(C(=O)OC(C)(C)C)C2)C2COC(=O)OCC21` (stereo partly specified), the result in experiment [1] and in experiment [5] was inactive. The Potency result in experiment [3] is “inactive”.

In the case of `C[C@H](CO)NC(=O)[C@H](C)[C@H]1C[C@]1(C)[C@H](NC(=O)OCc1ccccc1)c1ccccc1`, the compound was called inactive in experiment [1] and in experiment [5]. Also, the Potency was 3.98 µM (active) in experiment [4] and 0.631 µM (active) in experiment [6]. In experiment [3], the Potency entry was “inactive”.

`COC(=O)[C@@]1(Cc2ccccc2)C=C[C@@H](C)N1C(C)=O`: the compound was classed as inactive in experiment [1]. In experiment [4], the Potency entry was “inactive”.

On to `COC(=O)N1CC=CC1(C)C(=O)NCC1CC1` (stereo unspecified), for which the outcome in experiment [1] was inactive. The Potency entry in experiment [4] was “inactive”.

With `COCCNC(=O)C1(C)C=CCN1C(C)=O` (stereo unspecified), the outcome in experiment [1] was inactive. For the same compound, in experiment [4], the Potency entry was “inactive”.

Regarding `C[C@H](CO)NC(=O)[C@H](C)[C@@H]1C[C@@]1(C)[C@@H](NC(=O)OCc1ccccc1)c1ccccc1`, the compound was classed as inactive in experiment [1] and in experiment [5]. For the same compound, the Potency in experiment [4] is 5.01 µM (active). In addition, in experiment [3], the Potency result was “inactive”.

On to `CC(=O)N1[C@H](Cc2ccccc2)C=C[C@]1(C)C(=O)NCc1ccccn1`, for which, in experiment [1], the call was inactive. In addition, the Potency entry in experiment [4] was “inactive”.

`COCCNC(=O)C1(CC(C)C)C=CCN1C(C)=O` (stereo unspecified): the result in experiment [1] was inactive. Further, in experiment [4], the Potency entry is “inactive”.

Regarding `CN1[C@H](Cc2ccccc2)C=C[C@]1(C)C(=O)NCC1CC1`, the outcome in experiment [1] was inactive. Moreover, in experiment [4], the Potency result is “inactive”.

As to `COC(=O)c1ccc(C(NC(=O)OCc2ccccc2)/C(=C/[C@@H](C)C(=O)NCc2cc(C)n(C)n2)c2cccnc2)cc1` (stereo partly specified), the compound was called inactive in experiment [1]. The Potency entry in experiment [4] is “inactive”.

For `CO[C@H]1OC[C@@]2(C)[C@@H]3C4=C(CN2C(=O)OC(C)(C)C)[C@H](C)[C@H](CO)[C@H](CO)[C@H]4CC[C@H]13`, the result in experiment [1] and in experiment [5] was inactive. For the same compound, the Potency entry in experiment [3] is “inactive”.

With `CC(C)CC1(C(=O)O)C=CCN1C(=O)c1ccccc1` (stereo unspecified), the outcome in experiment [1] was inactive. Also, in experiment [4], the Potency result was “inactive”.

Regarding `COC(=O)c1ccc(C(NC(=O)OCc2ccccc2)/C(F)=C/[C@@H](C)C(=O)NC2CCCCC2)cc1` (stereo partly specified), the outcome in experiment [1] was inactive. In experiment [4], the Potency is 3.98 µM (active).

`COC(=O)[C@@]1(Cc2ccc(OC)cc2)[C@@H]2[C@@H](CC(=O)[C@H]2CC(=O)C(=O)N(C)C)CN1C(=O)c1ccccc1`: the outcome in experiment [1] and in experiment [5] was inactive. In experiment [3], the Potency entry is “inactive”.

In the case of `CCCCCCN(C(=O)CCCCCN1C(=O)NC(c2ccc(-c3ccccc3)cc2)C(C(=O)OCc2ccccc2)=C1C)C(C(=O)NCCCC)c1ccc(-c2ccccc2)cc1` (stereo unspecified), the result in experiment [1] was inactive. Further, the Potency entry in experiment [4] is “inactive”.

Turning to `COCCNC(=O)[C@H](C)[C@H]1C[C@]1(C)[C@H](NC(=O)OCc1ccccc1)c1ccccc1`, the outcome in experiment [1] and in experiment [5] was inactive. Also, the Potency in experiment [4] is 3.16 µM (active). Besides, the Potency result in experiment [3] was “inactive”.

For `CCC/C=C(\CCC)C(NS(C)(=O)=O)c1ccccc1` (stereo unspecified), the compound was classed as inactive in experiment [1] and in experiment [5]. For the same compound, the Potency result in experiment [3] was “inactive”. Also, the Potency in experiment [6] is 7.94 µM (active).

In the case of `Cc1nc(NCCO)c2nc(-c3ccccc3)n(CCN(C)C)c2n1`, the outcome in experiment [1] was inactive. Moreover, in experiment [4], the Potency result was “inactive”.

In the case of `CC(Cc1ccccc1)C(=O)Nc1ccccc1` (stereo unspecified), the compound was called inactive in experiment [1]. For the same compound, in experiment [4], the Potency result was “inactive”.

In the case of `CC(Cc1ccccc1)C(=O)N1CCN(C)CC1` (stereo unspecified), the result in experiment [1] was inactive. Besides, the Potency entry in experiment [4] is “inactive”.

For the compound `CC(=O)N1[C@H](Cc2ccccc2)C=C[C@]1(C)C(=O)O`, in experiment [1], the compound was called inactive. Also, in experiment [4], the Potency entry was “inactive”.

With `COC(=O)c1ccc(C(NC(=O)OCc2ccccc2)/C(F)=C/[C@@H](C)C(=O)NCc2ccc(-c3ccccc3)cc2)cc1` (stereo partly specified), in experiment [1], the result was inactive. The Potency in experiment [4] is 3.98 µM (active).

`CNC(=O)C1(C)C=CCN1C(=O)c1ccccc1` (stereo unspecified): in experiment [1], the compound was called inactive. Also, in experiment [4], the Potency entry is “inactive”.

Turning to `COC(=O)CNC(=O)[C@@]1(Cc2ccccc2)C=C[C@@H](C)N1C(=O)c1ccccc1`, the compound was called inactive in experiment [1]. The Potency entry in experiment [4] was “inactive”.

For `CNC(=O)C1(CC(C)C)C=CCN1C(C)=O` (stereo unspecified), the result in experiment [1] was inactive. Also, the Potency result in experiment [4] is “inactive”.

Source of the values: PubChem BioAssay (NCATS).
